Compound activity as filed in PubChem BioAssay.
BoNT-A LC inh2: BoNT/A light chain protease inhibitors, primary screen, biochemical, flow cytometry, MLPCN library; 0.17% of 360,000 active; inhibition, % at 10 µM; multiplex microsphere protease substrate cleavage; Botulinum neurotoxin type A light chain protease (Clostridium botulinum A str. ATCC 3502); AID 588499, 2011; note: plate controls were buffer without enzyme for full effect and enzyme alone for no effect
BoNT-F LC inh: BoNT/F light chain protease inhibitors, primary screen, biochemical, flow cytometry, MLPCN library; Multiplex microsphere protease cleavage assay; inhibition, % at 10 µM; 0.22% of 360,000 active; AID 588497, 2011; in the data active = inhibition above about 35%, passing the limit was not always enough; inconclusive = no clear call, values can overlap the other calls; note: plate controls were buffer without enzyme for full effect and enzyme alone for no effect
Bead autofluor: compound fluorescence in toxin protease inhibitor counterscreen; compound autofluorescence counterscreen, microsphere flow cytometry; hits give high values; fluorescence intensity (concentration not given with the values); 3.1% of 360,000 active; AID 624483; in the data active = fluorescence intensity above about 16000; inconclusive = no clear call, values can overlap the other calls
MazEF act: activators of E. coli MazEF toxin-antitoxin RNase, primary screen, biochemical, fluorescence, uHTS | 0.32% of 350,000 active | Endoribonuclease toxin MazF (Escherichia coli (strain K12)), P0AE70 | FAM/BHQ RNA-DNA oligo cleavage fluorescence, 5 h | AID 504720, 2011 | activation, % at 20 µM; in the data active = activation above about 50%
Target sequence (P0AE70 whole entry, looked up): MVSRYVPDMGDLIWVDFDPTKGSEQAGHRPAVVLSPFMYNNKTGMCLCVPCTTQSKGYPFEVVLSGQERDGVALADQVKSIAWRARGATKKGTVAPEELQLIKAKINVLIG
Anthrax LF inh2: Bacillus anthracis LF protease inhibitors, primary screen, biochemical, multiplex microsphere, MLPCN library; Lethal factor (Bacillus anthracis), P15917; multiplex microsphere protease cleavage assay; inhibition, % at 10 µM; 0.12% of 360,000 active; AID 588501, 2011; note: plate controls were buffer without enzyme for full effect and enzyme alone for no effect
Vc quorum ag: inducers of Vibrio cholerae quorum light production without autoinducers, primary screen, BH1578 luxS cqsA deficient, single point; 0.16% of 350,000 active; activation, % at 18.7 µM; V. cholerae BH1578 lux reporter, luminescence, 6 h; in the data active = activation mostly above about 9.7%, no sharp cut-off; inconclusive = no clear call, values can overlap the other calls; inactive = mostly below about 3.7%
The depositor's hits bear a star; i = inactive; ? = inconclusive; / = no result shown. Only some compounds are listed: those with a hit (about 3.9% of all), similar ones and a draw of the others. Cut-off read from the data, not from the text of the source, unless noted: active = inhibition above about 30%; inconclusive = no clear call, values can overlap the other calls; inactive = below that.

SMILES | BoNT-A LC inh2 | BoNT-F LC inh | Bead autofluor | MazEF act | Anthrax LF inh2 | Vc quorum ag
CSc1ccccc1C(=O)Nc1cccc(C)c1 | ? | 11 | 17403* | 1 | -4 | -2
CC1(C)CC(=O)C2=C(C1)OC(N)=C(C#N)C2c1ccccc1 (stereo not given) | 2 | 8 | 9018 | 12 | -7 | 0
COc1ccc(C(=O)NC(CC(C)C)C(=O)O)cc1OC (stereo not given) | ? | -4 | 20991* | 14 | -3 | i
CC(C)NC(=S)N/N=C1\CCCCC1C1CCCCC1 (stereo not given) | ? | 1 | 22179* | 1 | 0 | -2
CSc1ccc(-c2c(C#N)c(N)nc3c2CCCC3)cc1 | 1 | 0 | 8822 | 10 | -1 | i
C(=N\n1cnc2ccccc21)/c1cccnc1 | 1 | 1 | 22275* | -11 | -2 | 6
CCn1c(Cc2ccccc2)nnc1SCC(=O)NC(C)(C)C | -1 | -8 | 11399 | 5 | -5 | 0
CN(C)C(=O)COn1c(SCC(=O)N(C)C)nc2ccccc2c1=O | 0 | -1 | 20262* | 0 | -4 | -1
O=C(NC(=S)Nc1ccc(CN2CCOCC2)cc1)c1ccc(-c2cccc(Cl)c2)o1 | 0 | 4 | 5228 | 12 | -6 | -1
Cc1ccc(C(C(=O)NC(C)(C)C)N(CC2CCCO2)C(=O)Cn2nnc(-c3ccc(C)o3)n2)cc1 (stereo not given) | ? | 1 | 16426* | -1 | 0 | -1
Cc1ccc(NC(=O)Cn2cccc2)c(Br)c1 | -1 | -2 | 23334* | 9 | -2 | 0
CC1CCCCN1C(=O)CSc1nc2c(c(=O)n(C)c(=O)n2C)n1C (stereo not given) | 0 | 3 | 6195 | 9 | 2 | 0
CN1CCCC1CCNC1C2CC3CC(C2)CC1C3 (stereo not given) | 0 | -3 | 16148* | 0 | -4 | i
Cc1nc2ccccc2n1S(=O)(=O)c1cc(C(=O)O)ccc1Cl | -4 | -11 | 3763 | 14 | -6 | i
Cn1c(C(=O)N2CCN(Cc3ccc4c(c3)OCO4)CC2)cc2sccc21 | -1 | -1 | 16552* | -1 | -4 | 0
CC1CCCC/C1=N\NC(=S)Nc1ccccc1 (stereo not given) | 0 | 3 | 3006 | 6 | 8 | -1
O=C(Nc1ccccc1)N1CCCC1 | 0 | 1 | 23605* | -1 | -2 | 1
CC12CCC(C(=O)NCCN3CCCCC3)(CC1=O)C2(C)C (stereo not given) | -1 | 0 | 11064 | 6 | -4 | 1
CC(=O)/C(N=Nc1cccc(C(F)(F)F)c1)=C(\C)O | 0 | -1 | 4434 | 1 | -2 | 0
O=C(NCCCN1CCOCC1)c1cc(-c2ccc(Br)cc2)on1 | 15 | 14 | 18589* | -17 | -16 | i
O=S(=O)(c1ccc2c(c1)OCCO2)N1CCC(c2nc3ccccc3[nH]2)CC1 | 3 | 3 | 22441* | 1 | 0 | i
Cc1cccc2cc(C(c3nnnn3C(C)(C)C)N(Cc3ccco3)CC3CCCO3)c(=O)[nH]c12 (stereo not given) | 3 | 4 | 21568* | -3 | -2 | 0
O=c1cc(-c2ccccc2)c2c([nH]1)CCCC2 | 5 | 7 | 19679* | 0 | -8 | 15
O=C(CC(C(=O)O)C1CCCO1)NCc1ccccc1 (stereo not given) | 1 | ? | 3812 | 7 | -9 | i
N#C/C(=C/c1ccc(N2CCOCC2)o1)c1nc2ccccc2[nH]1 | -5 | 126* | 11009 | 428* | -1 | i
SMILES | BoNT-A LC inh2 | BoNT-F LC inh | Bead autofluor | MazEF act | Anthrax LF inh2 | Vc quorum ag
CN(C)c1ccc(/C=C/C(=O)c2cccc(Br)c2)cc1 | 40* | 84* | 33462* | -633 | 35* | -6
CCOC(=O)[C@]12CCC=C1N(Cc1ccco1)C(=O)[C@H](CC(=O)NCc1ccc(C)o1)C2 | 0 | -1 | 5010 | / | -10 | /
COC(=O)Nc1ccc(S(=O)(=O)N2CCCc3ccccc32)cc1 | -1 | -2 | 16570* | -5 | -1 | i
COCCNCCCCOc1c(Cl)cc(C)cc1Br | 0 | -2 | 20464* | 0 | -5 | -7
CCCS(=O)(=O)NC(=O)C1(C)CCN(C(=O)c2ccc(F)c(C)c2)C1 (stereo not given) | 0 | -4 | 2995 | / | 1 | i
COc1cc(NC(=O)C2CCCCC2)c(OC)cc1NC(=O)CCC(=O)NCc1ccco1 | 1 | 0 | 22591* | 5 | -1 | i
CCOC(=O)c1c(NC(=O)CSc2nc3ccccc3o2)sc(C)c1C | ? | 5 | 19163* | -13 | -4 | -2
COCCCn1c(=N)c(C(=O)NCc2ccc3c(c2)OCO3)cc2c(=O)n3ccccc3nc21 | 1 | -1 | 22332* | 10 | 0 | -4
CCOC(=O)N1CCN(Cc2nc3c(c(=O)[nH]c(=O)n3C)n2Cc2cc(C)ccc2C)CC1 | ? | 2 | 20382* | 0 | 2 | i
CC(C)CC(=O)OCC(=O)Nc1ccccc1Sc1ccccc1 | -1 | -3 | 2676 | 0 | 0 | 0
O=S1(=O)NC(=NCCc2ccccn2)c2ccccc21 | 0 | 11 | 3462 | -16 | 1 | -1
COc1ccc(C(=O)Nc2ccnn2C2CCN(C(=O)c3cccnc3)CC2)cc1 | 0 | -11 | 4697 | 0 | 1 | i
CC(=O)Nc1ccc(NC(=O)CCCSc2nc3ccccc3s2)cc1 | 0 | -6 | 4410 | -3 | 7 | i
COc1ccc(CN2CC(=O)N3[C@H]4c5ccccc5OC[C@@H]4[C@H](c4ccccc4)[C@]3(C)C2=O)cc1 | 0 | -2 | 3848 | 52* | 1 | i
CC(C)CCN1C(=O)c2ccccc2C1c1nnnn1-c1ccc2c(c1)OCCO2 (stereo not given) | 0 | 9 | 6050 | / | -1 | /
CCN(CC)C(=O)C1CCCN(Cc2ccccc2F)C1 (stereo not given) | 2 | 1 | 8338 | -9 | -8 | 0
Cc1ccccc1NC(=O)CC1C(=O)Nc2ccccc2N1CC(=O)N(C)C1CCS(=O)(=O)C1 (stereo not given) | 3 | 6 | 8494 | 1 | 3 | i
CCN(CC)S(=O)(=O)c1ccc(OC)c(NC(=O)C2CC(=O)N(c3ccc4c(c3)OCCO4)C2)c1 (stereo not given) | / | / | / | -3 | / | 0
Cc1ccc(F)c(S(=O)(=O)NC(=O)C2(C)CCN2C(=O)CCC2CCCC2)c1 (stereo not given) | 0 | 1 | 3345 | / | -1 | i
COCCN(CCOC)C(=O)CC(=O)N(CCOC)CCOC | 2 | 1 | 19259* | 5 | 1 | i
CCOc1ccc(-n2c(SCc3nc(-c4cccs4)no3)nnc2-c2ccncc2)cc1 | 5 | 33 | 4628 | -1 | -1 | i
CCCCNC(=S)N(C)/N=C/c1c(C)[nH]c2ccccc12 | 32* | -29 | 5277 | 12 | 5 | 0
